This test is described as follows: NCI Yeast Anticancer Drug Screen. Data for the rad50 strain (AID 155).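 Also: 0% = growth of vehicle-only cultures of the same strain.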 The following applies: S. cerevisiae rad50 strain growth inhibition, hits give high values. How it is done:
Growth inhibition of yeast strains with defined genetic alterations is measured as a screen for potential anti-cancer activity. Selected strains with alterations in DNA damage repair or cell cycle control were exposed to compounds and growth inhibition was measured relative to vehicle treated controls. The strain used in this assay is rad50

The mark [1] stands for this setting: at 5.0 µM (retest, dose inferred, filed as 0.5).
[2] abbreviates: at 50.0 µM (retest, dose inferred, filed as 5.0).

“And” between values parts separate entries of the source, which are not always exact repeats. Equal values may be shown once. Compounds without any hit were thinned out: in the full panel of roughly 79,000, 15% have a hit. The source made the active and inactive calls. Rule as the data show it: active = growth inhibition above about 70%; inactive = the rest.

Regarding `Cc1ccccc1NC(=O)Cc1csc2[n+]1C(=O)/C(=C/c1ccc([N+](=O)[O-])cc1)S2`, the growth inhibition runs as follows: under setting [1], 22% (inactive); under setting [2], 28% (inactive); (at 50.0 µM) 15.7% (inactive).
Regarding `CCC(C)C(N)C(=O)NC(CC(N)=O)C(=O)NC(CC(C)C)C(=O)NC(CCCCN)C(=O)NC(C)C(=O)NC(CC(C)C)C(=O)NC(C)C(=O)NC(C)C(=O)NC(CC(C)C)C(=O)NC(C)C(=O)NC(CCCCN)C(=O)NC(CCCCN)C(=O)NC(C(=O)NC(CC(C)C)C(N)=O)C(C)CC` (configuration not stated), the growth inhibition was -2% (inactive) under setting [1], 99% (active) under setting [2] and 93.3% (active) (at 50.0 µM).
For `Cc1ccc2cccc(OC(=O)Nc3cccc(C(F)(F)F)c3)c2n1`, the growth inhibition is 50% (inactive) under setting [1], 95% (active) under setting [2] and 91.4% (active) (at 50.0 µM).
In the case of `COc1ccc(N=CC2CCCCC2=O)c([N+](=O)[O-])c1` (configuration not stated), the growth inhibition is, setting by setting: under setting [1], 25% (inactive); under setting [2], 69% (inactive).
Consider `C/C=C/c1cc2c(c(=O)o1)C(=O)[C@@H](O)[C@H](C)O2`, for which the growth inhibition under setting [1] is 8% (inactive), the growth inhibition under setting [2] is 17% (inactive) and the growth inhibition (at 50.0 µM) is 23.5% (inactive).
Regarding `COC(=O)c1nc(=S)[nH]c(C(=O)OC)c1C(=O)c1ccc(Cl)c(Cl)c1`, the growth inhibition by setting is: under setting [1], -8% (inactive); under setting [2], 98% (active); (at 50.0 µM) 99.5% (active).
Take `CCC1C[N+]2=C(c3cc(OC)c(OC)cc3CC2)c2c1cc1n2CCc2cc(OC)c(OC)cc2-1` (configuration not stated): the growth inhibition reads like this: under setting [1], 99% (active); under setting [2], 99% (active); (at 50.0 µM) 93% (active).
Consider `Nc1nc(-c2ccccc2)nc(N)c1N=O`, for which the growth inhibition is, setting by setting: under setting [1], 50% (inactive); under setting [2], 99% (active); (at 50.0 µM) 87.4% (active).
With `O=C(c1ccc(O)c(Br)c1)c1ccc(O)c(Br)c1`, the growth inhibition reads like this: under setting [1], 43% (inactive); under setting [2], 99% (active); (at 50.0 µM) 28.7% (inactive).
In the case of `CCOC(=O)c1[nH]c(C#N)c(C(=O)OCC)c1C`, the growth inhibition runs as follows: under setting [1], 6% (inactive); under setting [2], 76% (active); (at 50.0 µM) 4.15% (inactive).
For `COc1cc(/C=C/c2ccnc3ccccc23)cc(OC)c1OC`, the growth inhibition was 30% (inactive) under setting [1], 59% (inactive) under setting [2] and 43.4% (inactive) (at 50.0 µM).
On to `CCOC(=O)NC(/C=C/c1ccccc1)NC(=O)OCC`, for which the growth inhibition runs as follows: under setting [1], -2% (inactive); under setting [2], -27% (inactive); (at 50.0 µM) 61.8% (inactive).
Regarding `CC(C)=C1C=C2CC[C@@H]3[C@](C)(CCC[C@@]3(C)C(=O)O)[C@H]2CC1`, the growth inhibition under setting [1] is -1% (inactive), the growth inhibition under setting [2] was 93% (active) and the growth inhibition (at 50.0 µM) was 88.3% (active).
Consider `COC1OC2COC(C)(C)OC2C1NS(=O)(=O)Cc1ccccc1` (configuration not stated), for which the growth inhibition (at 50.0 µM) was 2.8% (inactive) and 0.75% (inactive).
Same read-out and setting: as for `OCC1OC(n2cnc3cncnc32)C(O)C1O` (configuration not stated), the figure is 12.4% (inactive) and 3.3% (inactive).
Take `CC(=O)OC1COC(N2CCc3ccccc32)C(OC(C)=O)C1OC(C)=O` (configuration not stated): the growth inhibition (at 50.0 µM) is -16.2% (inactive) and -19% (inactive).
With `c1ccc(CSSCc2ccccc2)cc1`, where the note is “at 50.0 µM”, the growth inhibition is 9.45% (inactive) and -1.4% (inactive).
